KB-3-1 tox = kills parental KB-3-1 adenocarcinoma cells | KB-3-1 viability, CellTiter-Glo ATP luminescence, 72 h | Potency, µM (series often up to 46.1 µM), actives largely listed as cytotoxic | 400,000 compounds, 1.4% hits | AID 1347075; further: nearly all actives have a fitted effect of over 60% in size
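Here the drug-naive KB-3-1 line serves as comparator for MDR sub-line selectivity; cells received compound titrations, 72 h at 37 °C, then CellTiter-Glo readout.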
KB-V1 cytotox = kills drug-selected multidrug resistant KB-V1 cells; KB-V1 MDR cells viability, CellTiter-Glo, 72 h; Potency, µM (titrated, usually from 46.1 µM), usual class: cytotoxic; 400,000 compounds, 3.4% hits; further: nearly all actives have a fitted effect of over 60% in size
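Luminescent ATP read-out (CellTiter-Glo, 10 min) measures survival of drug-selected KB-V1 MDR cells after 72 h, 37 degrees C compound exposure. Medium: phenol-red-free DMEM, 10% FBS. Values from fitted concentration-response curves.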
DT40 TDP1 CPT = DT40-hTDP1 cell growth loss with CPT | chicken DT40 Tdp1-/-;hTDP1 cells + 20 nM CPT, ATP luminescence, 48 h | Potency, µM (titrated, usually from 46.2 µM), most hits filed as inhibitors | 420,000 compounds, 12% hits | AID 686979; further: nearly all actives have a fitted effect of over 55% in size
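Chicken DT40 Tdp1-/- cells stably complemented with human TDP1 were seeded at 400 cells/well in medium containing 20 nM camptothecin, exposed to pin-transferred compounds, and grown at 37 °C for at least 48 hr. Viability was read as ATP luminescence.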
HT1080 IDH1KD tx = kills HT-1080 cells with IDH1 knockdown; AID 686971; HT-1080 IDH1 knockdown viability, ATP luminescence, 48 h; Potency, µM (series often up to 46.1 µM), hits mostly cytotoxic; 360,000 compounds, 2% hits
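Luminescent ATP read-out (CellTiter-Glo, 10 min at room temperature) after 48 h compound exposure at 37 °C gave viability of IDH1-knockdown HT-1080 cells. Activity was normalised to DMSO and cell-free wells, then fitted as concentration-response curves.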
HT1080-NT tox = kills 2HG-producing HT-1080-NT fibrosarcoma cells; HT-1080-NT fibrosarcoma viability, CellTiter-Glo ATP luminescence, 48 h; 360,000 compounds, 1.6% hits; Potency, µM (doses to about 46.1 µM), actives largely listed as cytotoxic; AID 686970;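 further: NT is the 2HG producing partner of a matched IDH1 knockdown line; nearly all actives have a fitted effect of over 55% in size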
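Fibrosarcoma NT cells, 750 per well in 5% FBS RPMI, were exposed to compound for 48 hours. Viability: CellTiter-Glo luminescence.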
TDP1 cell noCPT = qHTS for Inhibitors of human tyrosyl-DNA phosphodiesterase 1 (TDP1): qHTS in cells in absence of CPT. 420,000 compounds, 15% hits. DT40 Tdp1-/- hTDP1 cells, no CPT, ATP luminescence, 48 h. Potency, µM (titrated, usually from 46.2 µM), actives largely listed as inhibitors; further: nearly all actives have a fitted effect of over 55% in size
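Chicken DT40 Tdp1-/- cells stably complemented with human TDP1 were seeded at 400 cells/well with DMSO in place of 20 nM camptothecin. After compound pinning, cells grew at least 48 hr at 37 °C; viability read by CellTiter-Glo luminescence.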
A number is an active result; [ ] = dose if it differs, or a comment. Compounds with a hit are over-represented: about 19% of the library has one in this group of screens. The call rests on the fitted dose curve; in most records, active means well fitted curve in the direction sought with a large enough effect; inconclusive means small, poorly fitted or top-dose-only effect, or another doubt; inactive means no such curve, though single readings can be large; an effect the other way counts as inactive or inconclusive.

CN1CCC(N(C)C(=O)COc2ccccc2Cl)CC1 was read as KB-3-1 tox inactive, KB-V1 cytotox inactive, DT40 TDP1 CPT inactive, HT1080 IDH1KD tx inactive, HT1080-NT tox inactive and TDP1 cell noCPT inactive.
COc1ccccc1CN1CCCCCC1 was read as KB-3-1 tox inactive, KB-V1 cytotox inactive, DT40 TDP1 CPT inconclusive, HT1080 IDH1KD tx inactive, HT1080-NT tox inactive and TDP1 cell noCPT 18.4µM.
Cc1ccc(OCC(=O)N(C)CC(=O)Nc2ccccc2Cl)c([N+](=O)[O-])n1 was read as KB-3-1 tox inactive, KB-V1 cytotox 18µM, DT40 TDP1 CPT inactive, HT1080 IDH1KD tx inactive, HT1080-NT tox inactive and TDP1 cell noCPT inactive.
For CC1CCCC(C)N1C(=O)CSc1nnc(COc2ccc(F)cc2)o1 (configuration not stated) the results were KB-3-1 tox inactive, KB-V1 cytotox inconclusive, DT40 TDP1 CPT inconclusive, HT1080 IDH1KD tx inactive, HT1080-NT tox inactive and TDP1 cell noCPT inconclusive.
CCc1ccc(-c2[nH]c3c(c2-c2sc(C)c(C(=O)OC)c2O)c(=O)[nH]c(=O)n3C)cc1 was read as KB-3-1 tox inconclusive, KB-V1 cytotox inactive, DT40 TDP1 CPT 7.3µM and TDP1 cell noCPT 5.8µM.
For O=C(O)/C=C/C(=O)NCCC(c1ccccc1)c1ccccc1 the results were KB-3-1 tox inactive, KB-V1 cytotox inactive, DT40 TDP1 CPT inconclusive, HT1080 IDH1KD tx inactive, HT1080-NT tox inactive and TDP1 cell noCPT inconclusive.
For COC(=O)c1ccc(Cc2ccc(C(=O)OC)o2)o1 the results were KB-3-1 tox inactive, KB-V1 cytotox inactive, DT40 TDP1 CPT inactive, HT1080 IDH1KD tx inactive[9.24 µM], HT1080-NT tox inactive and TDP1 cell noCPT inactive.
For COc1cccc(C2C=C(c3ccc(OC)cc3OC)Nc3nnnn32)c1 (configuration not stated) the results were KB-3-1 tox inconclusive, KB-V1 cytotox 23µM, DT40 TDP1 CPT inconclusive, HT1080 IDH1KD tx inactive, HT1080-NT tox inactive and TDP1 cell noCPT 16µM.
For N#Cc1ccc(C(=O)Nc2nnc(-c3cccs3)o2)cc1 the results were KB-3-1 tox inconclusive, KB-V1 cytotox inactive, DT40 TDP1 CPT 5.2µM, HT1080 IDH1KD tx inactive, HT1080-NT tox inactive and TDP1 cell noCPT 7.3µM.
COc1ccc(CNc2oc(COc3ccccc3Cl)nc2C#N)cc1 was read as KB-3-1 tox inactive, KB-V1 cytotox inactive, DT40 TDP1 CPT inconclusive, HT1080 IDH1KD tx inactive, HT1080-NT tox inactive and TDP1 cell noCPT inconclusive.
Screening CC(=O)Nc1ncc(Cc2cc(Cl)ccc2Cl)s1 returned KB-3-1 tox inactive, KB-V1 cytotox inactive, DT40 TDP1 CPT inactive, HT1080 IDH1KD tx inactive, HT1080-NT tox inactive and TDP1 cell noCPT inconclusive.
CCN(C[C@H]1N[C@@](Cc2ccccc2)(C(=O)OC)[C@H]2C(=O)N(C)C(=O)[C@@H]12)C(=O)Nc1ccc(C(F)(F)F)cc1 was read as KB-3-1 tox inactive, KB-V1 cytotox inactive, DT40 TDP1 CPT 16µM, HT1080 IDH1KD tx inactive, HT1080-NT tox inactive and TDP1 cell noCPT inconclusive.
Screening COc1cc(SC)ccc1C(=O)Nc1c(C)cccc1C returned KB-3-1 tox inactive, KB-V1 cytotox inconclusive, DT40 TDP1 CPT inconclusive, HT1080 IDH1KD tx inactive, HT1080-NT tox inactive and TDP1 cell noCPT 13µM.
`CC(C)Cc1ccc(CC(=O)O)cc1` gave DT40 TDP1 CPT inactive and TDP1 cell noCPT inactive.

Screening data: PubChem BioAssay, National Center for Advancing Translational Sciences (NCATS)
